Assay results taken from PubChem BioAssay (NCATS).
Results filed as inconclusive are left out. The source made the active and inactive calls. Unless noted, the call rests on the fitted dose curve; in most records, active means well fitted curve in the direction sought with a large enough effect; inconclusive means small, poorly fitted or top-dose-only effect, or another doubt; inactive means no such curve, though single readings can be large; an effect the other way counts as inactive or inconclusive.

Experiments:
[1] = target: Lysosomal acid glucosylceramidase (Homo sapiens) (UniProt P04062); test: Glucocerebrosidase-p2 (AID 348; in the data active means potency below about 10 µM; further: potency means the concentration at half of the fitted maximal effect); conditions: purified GBA, blue fluorogenic substrate, 40 min
In short: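 Normal human glucocerebrosidase (0.2 nM) with blue fluorogenic substrate (80 uM final) in citrate/phosphate pH 5.9 with 10mM sodium taurocholate, 0.01% tween-20; 40 min RT, NaOH/glycine stop; fluorescence Ex 365/Em 440; AC50 from a titration from 0.6 nM upwards.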

[2] = target: Cytochrome P450 1A2 (Homo sapiens) (UniProt P05177); test: p450-cyp1a2 (AID 410; calls by dose curve; further: potency means the concentration at half of the fitted maximal effect;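 on activity change, negative = inhibition: -100% = full effect of reference inhibitor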)
In short: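 20nM CYP1A2, 100uM Luciferin-ME (=Km), 100mM KPO4; cpd 10 min RT; +NADPH regen, 60 min RT; stop/detect 20 min; luminescence. Normalized to furafylline 57 uM = full inhibition.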

[3] = NFAT Signaling Pathway (AID 444; active means well fitted curve in either direction with a large enough effect, not every such curve was filed as active;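 further: carbachol stimulus at about its EC50 of 1 µM final; on the % scale 0 is the no-effect control and ±100 the full control effect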); conditions: Jurkat NFAT-bla M1, carbachol, beta-lactamase ratio, 5 h; at 7.69 µM (top of the series) unless noted
In short: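 Jurkat cells carrying an NFAT-driven β-lactamase reporter and co-transfected muscarinic M1 receptor were treated with compound plus carbachol (1 uM final, an EC50 level) for 5 h at 37 °C. CCF4 loading followed for 1 h at RT; 460/530 nm ratio gave %activity.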

[4] = Stat Signaling Pathway (AID 446; active means well fitted curve in either direction with a large enough effect, not every such curve was filed as active;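 further: ME-180 cervical cancer cells given 40 pM IL-6 alongside compound; SIE-controlled beta-lactamase reporter measured as 460/530 nm FRET emission ratio; on the % scale 0 is the no-effect control and ±100 the full control effect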); conditions: ME-180 SIE beta-lactamase reporter, IL-6 stimulated, 5 h; at 7.69 µM (top of the series) unless noted
In short: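 Overnight-plated ME-180 cells bearing a STAT Inducible Element beta-lactamase reporter; 5 h co-exposure to compound and 40 pM IL-6; values normalized to 300 pM IL-6 and 125 nM JAK inhibitor controls.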

[5] = target: Glucocorticoid receptor (Homo sapiens) (UniProt P04150); test: GR-GFP Redistribution (AID 450;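 active means compounds whose dose series gives a full or clear partial fitted curve of increased nuclear translocation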; further: potency means the concentration at half of the fitted maximal effect); conditions: U2OS GR-GFP nuclear translocation, laser cytometry, 2 h
[6] = target: Glucocorticoid receptor (Homo sapiens) (UniProt P04150); test: GR-EFC Redistribution (AID 451; calls by dose curve; further: potency means the concentration at half of the fitted maximal effect); conditions: CHO-K1 GR-EFC translocation, beta-gal luminescence, 2 h
In short: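 CHO-K1 cells stably expressing nuclear-localized β-gal enzyme acceptor and GR fused C-terminally to the enzyme donor fragment; ligand-driven nuclear translocation restores β-gal by complementation. Compounds titrated up to 46 uM final, 2 h at 37 °C; luminescence read.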

[7] = target: Mitogen-activated protein kinase 10 (Mus musculus) (UniProt Q61831); test: JNK3 AlphaScreen Assay (AID 530; active means well fitted curve in either direction with a large enough effect, not every such curve was filed as active;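 further: kinase came from lysate of stimulated human HepG2 cells; signal reports phosphorylation of biotinylated GST-cJun 1-79 at Ser73 with 10 µM ATP; on the % scale 0 is the no-effect control and ±100 the full control effect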)
In short: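 Biotinylated GST-cJun(1-79) served as substrate for JNK3 in HepG2 lysates stimulated with IL-1beta and TNF-alpha. ATP was 10 uM final, pH 7.6. Ser73 phosphorylation was quantified by AlphaScreen (680 nm excitation).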

[8] = target: 3',5'-cyclic-AMP phosphodiesterase 4B (Homo sapiens) (UniProt Q07343); test: qHTS Assay for Inhibitors of PDE-IV (AID 607; active means well fitted activation curve with a large enough effect in the main read-out, with a control signal flat, not every such curve was filed as active; further: % of control where 0% means no effect)
In short: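 Live HEK293 cells with a modified cyclic nucleotide-gated (CNG) channel report intracellular cAMP via membrane-potential dye fluorescence (ex 535/em 590 nm). Endogenous PDE-IV was targeted. Compounds were tested at up to 22.9 uM final; RO 20-1724 100 uM served as control.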

[9] = target: Cytochrome P450 3A4 (Homo sapiens) (UniProt P08684); test: qHTS Assay for Activators of Cytochrome P450 3A4 (AID 885); further: nearly all actives have a fitted effect of over 65% in size
In short: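 Using 20nM recombinant human CYP3A4 in potassium phosphate (200mM), substrate Luciferin-PPXE at 25uM, luminescent luciferin detection followed a 60-min RT NADPH reaction; data scaled to 57 uM ketoconazole.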

[10] = qHTS Assay for Lipid Storage Modulators (AID 1519; calls by dose curve); conditions: Drosophila S3 cells, BODIPY lipid droplet/cell ratio, laser cytometry, cells loaded with oleic acid
In short: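 Cells seeded at 5,000 per well were treated with compounds over a concentration series and loaded with oleic acid (400 uM, as added). Lipid droplet fluorescence (488 nm excitation, 500-530 nm channel) was read by laser-scanning cytometry and normalized to 20 uM Triacsin C.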

[11] = target: Dual specificity protein kinase CLK4 (Homo sapiens) (UniProt Q9HAZ1); test: qHTS Assay for Inhibitors of CDC-like Kinase 4 (ADP-Glo Assay) (AID 1771); further: nearly all actives have a fitted effect of over 70% in size; further: potency means the concentration at half of the fitted maximal effect
In short: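 25 nM Clk4, 100 uM RS peptide, 1 uM ATP (final); 2 mM MgCl2, 0.5 mM EGTA, 2.5 mM DTT, 0.01% Triton X-100; 1 hr RT. ADP-Glo readout: ATP depletion 45 min, conversion/luciferase 30 min, luminescence.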

[12] = target: Dual specificity protein kinase CLK4 (Homo sapiens) (UniProt Q9HAZ1); test: qHTS Assay for Inhibitors of CDC-like Kinase 4 (ADP-FP Assay) (AID 1795); further: nearly all actives have a fitted effect of over 60% in size; further: potency means the concentration at half of the fitted maximal effect
In short: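 Clk4 6.25 nM; RS peptide 100 uM; ATP 1 uM; 25 mM Tris pH 7.5, 10 mM MgCl2; 1 h reaction. ADP detected via antibody/orange tracer FP displacement; TG003 positive control.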

[13] = target: Ubiquitin carboxyl-terminal hydrolase 1 (Homo sapiens) (UniProt O94782); test: Inhibitors of USP1/UAF1: Pilot qHTS (AID 504865);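 further: rhodamine fluorescence freed from ubiquitin-rhodamine substrate followed over time; top concentration of the series differs between compounds; on the % scale 0 is the no-effect control and ±100 the full control effect; nearly all actives have a fitted effect of over 35% in size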
In short: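 In 50mM HEPES pH 7.8 containing 0.5mM EDTA, 1mM TCEP, 0.1 mg/ml BSA and 0.01% Tween-20, 1nM USP1/UAF1 is exposed to compound for 15 min, then Ub-Rho (150nM final) is added and fluorescence is read over time.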

[14] = target: Cytochrome P450 3A4 (Homo sapiens) (UniProt P08684); test: qHTS Assay for Inhibitors and Substrates of Cytochrome P450 3A4 (AID 884); further: nearly all actives have a fitted effect of over 50% in size; further: potency means the concentration at half of the fitted maximal effect
In short: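 Luminescent readout of luciferin produced by CYP3A4 (20 nM) dealkylation of Luciferin-PPXE, 25 uM (its KM). NADPH-driven reaction ran 60 min at RT after 10 min compound preincubation; data scaled to 57 uM ketoconazole as 100% inhibition.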

[15] = Confirmation and Secondary Assay for Modulators of Hemoglobin Beta Chain Splicing at IVS2 654 locus (AID 910);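 further: per-well total GFP intensity by laser scanning cytometry after 2-day treatment; % of control where 0% means no effect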
In short: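 HeLa cells stably carrying EGFP interrupted by mutant beta-globin IVS2-654 intron (CMV-driven) were treated with compound for 2 days at 37C; corrected splicing was scored as total peak GFP intensity per well (488 nm excitation, 500-520 nm emission).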

[16] = Confirmation and Secondary Assay for Modulators of Hemoglobin Beta Chain Splicing at IVS2 705 locus (AID 930);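 further: HeLa cells stably expressing the EGFP-705 splicing reporter; GFP fluorescence per well restored by corrected splicing of the IVS2-705 intron in EGFP; % of control where 0% means no effect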
In short: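 Secondary splice-site specificity test uses HeLa expressing CMV-driven EGFP interrupted by IVS2-705; cells were treated 2 days at 37C with 500 nM antisense PNA as positive control.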

[17] = AP1 Signaling Pathway (AID 357; active means well fitted curve in either direction with a large enough effect, not every such curve was filed as active;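 further: ME-180 reporter cells stimulated with EGF at its EC50 level; on the % scale 0 is the no-effect control and ±100 the full control effect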); conditions: ME-180 AP-1-bla reporter, EGF-induced, beta-lactamase ratio, 5 h; at 7.69 µM (top of the series) unless noted
In short: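 Modulation of EGF-driven AP-1 transcription was assessed with a beta-lactamase reporter in ME-180 cells. Compound and EC50 EGF were co-incubated 5 hours at 37 °C before 2.5-hour CCF4 loading at room temperature and dual-emission reading.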

[18] = target: Cytochrome P450 2C19 (Homo sapiens) (UniProt P33261); test: qHTS Assay for Inhibitors and Substrates of Cytochrome P450 2C19 (AID 899); further: potency means the concentration at half of the fitted maximal effect; nearly all actives have a fitted effect of over 60% in size
In short: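 NADPH-dependent conversion of Luciferin-H EGE (10uM, at KM) by 5nM enzyme in 50mM KPO4, 60 min at 37C following 10 min compound preincubation. Stopped with luciferin detection buffer; luminescence read after 20 min.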

[19] = qHTS Assay for Identification of Small Molecule Agonists for Hypoxia Response Element Signaling Pathway (AID 914; active means well fitted activation curve with a large enough effect in the signal ratio, with a control signal flat, not every such curve was filed as active; the % refers to the signal ratio; further: % of control where 0% means no effect); conditions: ME-180 (cervical carcinoma) HRE-bla reporter, beta-lactamase ratio, CoCl2, 17 h; activation: stronger effect = higher value
In short: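 qHTS titration; ME-180 HRE-bla cells; EC50 CoCl2 co-treatment, 17 h at 37 degrees Celsius; CCF4 dye, ex 405nm, em 460nm and 530nm; %Activity from ratio; AC50.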

[20] = measured here: cell count channel max response
[21] = measured here: lipid channel max response

Sequence of Cytochrome P450 3A4 (Homo sapiens) (P08684 whole entry, looked up): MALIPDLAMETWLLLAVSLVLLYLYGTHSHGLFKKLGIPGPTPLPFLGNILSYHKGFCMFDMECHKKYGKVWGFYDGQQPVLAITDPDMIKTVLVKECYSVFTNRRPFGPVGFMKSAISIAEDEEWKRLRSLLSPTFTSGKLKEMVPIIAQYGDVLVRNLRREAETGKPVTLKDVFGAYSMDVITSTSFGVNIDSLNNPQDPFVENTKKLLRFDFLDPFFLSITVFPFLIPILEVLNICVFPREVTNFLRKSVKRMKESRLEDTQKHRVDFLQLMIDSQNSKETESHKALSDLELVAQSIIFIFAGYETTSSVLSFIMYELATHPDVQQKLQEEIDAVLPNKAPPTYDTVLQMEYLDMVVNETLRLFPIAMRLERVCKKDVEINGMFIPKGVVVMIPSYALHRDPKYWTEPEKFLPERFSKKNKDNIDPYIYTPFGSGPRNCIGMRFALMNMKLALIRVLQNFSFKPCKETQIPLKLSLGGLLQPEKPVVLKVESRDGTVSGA
Sequence of Glucocorticoid receptor (Homo sapiens) (P04150 whole entry, looked up, the tested form may be a part): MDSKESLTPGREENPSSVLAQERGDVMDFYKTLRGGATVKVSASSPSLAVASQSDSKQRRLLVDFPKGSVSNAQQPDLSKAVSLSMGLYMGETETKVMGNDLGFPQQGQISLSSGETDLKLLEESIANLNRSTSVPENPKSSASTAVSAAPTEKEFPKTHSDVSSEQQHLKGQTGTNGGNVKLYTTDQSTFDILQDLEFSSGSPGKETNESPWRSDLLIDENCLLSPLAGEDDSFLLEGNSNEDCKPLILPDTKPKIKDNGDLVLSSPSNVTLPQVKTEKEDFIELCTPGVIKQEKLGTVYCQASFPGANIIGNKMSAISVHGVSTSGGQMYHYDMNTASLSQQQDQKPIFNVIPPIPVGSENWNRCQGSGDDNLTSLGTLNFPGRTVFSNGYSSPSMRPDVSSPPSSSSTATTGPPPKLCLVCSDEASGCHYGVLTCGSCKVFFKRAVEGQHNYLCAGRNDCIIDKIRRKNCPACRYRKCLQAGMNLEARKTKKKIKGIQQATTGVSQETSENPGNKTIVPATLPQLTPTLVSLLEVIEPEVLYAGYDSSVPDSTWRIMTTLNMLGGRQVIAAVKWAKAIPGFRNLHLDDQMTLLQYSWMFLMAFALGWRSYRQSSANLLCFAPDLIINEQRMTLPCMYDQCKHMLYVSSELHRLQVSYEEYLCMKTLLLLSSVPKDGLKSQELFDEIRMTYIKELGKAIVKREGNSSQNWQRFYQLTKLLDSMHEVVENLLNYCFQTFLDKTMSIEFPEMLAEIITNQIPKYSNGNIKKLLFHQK
Sequence of Dual specificity protein kinase CLK4 (Homo sapiens) (Q9HAZ1 whole entry, looked up): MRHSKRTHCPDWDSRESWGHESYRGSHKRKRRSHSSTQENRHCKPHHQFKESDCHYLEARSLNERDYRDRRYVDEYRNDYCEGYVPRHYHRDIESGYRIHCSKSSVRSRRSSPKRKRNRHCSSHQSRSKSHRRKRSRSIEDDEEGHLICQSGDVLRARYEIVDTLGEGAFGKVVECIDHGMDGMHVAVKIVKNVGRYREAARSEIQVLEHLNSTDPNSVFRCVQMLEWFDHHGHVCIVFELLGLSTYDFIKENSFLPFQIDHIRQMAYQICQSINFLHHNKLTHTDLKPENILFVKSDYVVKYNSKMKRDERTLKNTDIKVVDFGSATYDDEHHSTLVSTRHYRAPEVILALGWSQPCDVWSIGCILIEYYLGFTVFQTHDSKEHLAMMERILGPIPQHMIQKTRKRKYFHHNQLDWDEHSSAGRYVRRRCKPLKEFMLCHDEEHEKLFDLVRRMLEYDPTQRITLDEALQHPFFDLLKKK
Sequence of Ubiquitin carboxyl-terminal hydrolase 1 (Homo sapiens) (O94782 whole entry, looked up): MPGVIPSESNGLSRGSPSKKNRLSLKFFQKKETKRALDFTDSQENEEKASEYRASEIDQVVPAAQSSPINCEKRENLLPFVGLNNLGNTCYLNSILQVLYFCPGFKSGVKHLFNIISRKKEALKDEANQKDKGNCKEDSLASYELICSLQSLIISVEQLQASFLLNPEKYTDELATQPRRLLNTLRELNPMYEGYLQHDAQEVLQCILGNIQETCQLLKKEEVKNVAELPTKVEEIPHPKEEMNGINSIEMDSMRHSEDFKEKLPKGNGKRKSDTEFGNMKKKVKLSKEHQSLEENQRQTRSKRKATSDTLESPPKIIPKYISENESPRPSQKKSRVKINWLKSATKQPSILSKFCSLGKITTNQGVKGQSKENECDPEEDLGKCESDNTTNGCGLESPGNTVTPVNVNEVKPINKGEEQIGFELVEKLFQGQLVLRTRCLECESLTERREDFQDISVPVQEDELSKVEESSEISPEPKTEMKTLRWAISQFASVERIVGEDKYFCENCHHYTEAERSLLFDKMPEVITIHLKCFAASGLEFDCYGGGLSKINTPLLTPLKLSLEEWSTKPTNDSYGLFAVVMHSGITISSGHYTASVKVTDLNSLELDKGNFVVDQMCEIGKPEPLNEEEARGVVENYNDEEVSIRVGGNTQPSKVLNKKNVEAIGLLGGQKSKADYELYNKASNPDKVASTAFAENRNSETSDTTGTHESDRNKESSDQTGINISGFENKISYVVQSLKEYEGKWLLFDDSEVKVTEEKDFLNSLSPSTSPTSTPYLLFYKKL
Sequence of 3',5'-cyclic-AMP phosphodiesterase 4B (Homo sapiens) (Q07343 whole entry, looked up): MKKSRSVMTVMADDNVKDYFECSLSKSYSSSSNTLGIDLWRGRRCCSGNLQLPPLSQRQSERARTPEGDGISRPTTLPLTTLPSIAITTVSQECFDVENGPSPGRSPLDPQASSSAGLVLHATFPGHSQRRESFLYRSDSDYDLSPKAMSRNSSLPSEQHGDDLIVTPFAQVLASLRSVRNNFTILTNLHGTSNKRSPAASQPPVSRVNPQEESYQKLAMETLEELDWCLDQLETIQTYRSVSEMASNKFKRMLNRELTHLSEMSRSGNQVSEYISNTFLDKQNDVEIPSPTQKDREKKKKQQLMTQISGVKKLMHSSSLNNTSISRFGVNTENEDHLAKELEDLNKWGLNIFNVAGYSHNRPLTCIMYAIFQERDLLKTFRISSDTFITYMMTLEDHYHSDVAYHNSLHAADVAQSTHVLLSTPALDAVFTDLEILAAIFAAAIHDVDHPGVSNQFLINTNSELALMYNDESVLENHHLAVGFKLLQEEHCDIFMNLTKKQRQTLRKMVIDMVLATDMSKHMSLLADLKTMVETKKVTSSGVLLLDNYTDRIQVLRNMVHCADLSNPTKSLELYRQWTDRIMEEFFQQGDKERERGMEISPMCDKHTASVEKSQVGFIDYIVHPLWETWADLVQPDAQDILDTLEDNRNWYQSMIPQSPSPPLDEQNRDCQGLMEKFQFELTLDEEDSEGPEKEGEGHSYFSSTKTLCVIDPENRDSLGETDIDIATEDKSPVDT
Sequence of Cytochrome P450 1A2 (Homo sapiens) (P05177 whole entry, looked up): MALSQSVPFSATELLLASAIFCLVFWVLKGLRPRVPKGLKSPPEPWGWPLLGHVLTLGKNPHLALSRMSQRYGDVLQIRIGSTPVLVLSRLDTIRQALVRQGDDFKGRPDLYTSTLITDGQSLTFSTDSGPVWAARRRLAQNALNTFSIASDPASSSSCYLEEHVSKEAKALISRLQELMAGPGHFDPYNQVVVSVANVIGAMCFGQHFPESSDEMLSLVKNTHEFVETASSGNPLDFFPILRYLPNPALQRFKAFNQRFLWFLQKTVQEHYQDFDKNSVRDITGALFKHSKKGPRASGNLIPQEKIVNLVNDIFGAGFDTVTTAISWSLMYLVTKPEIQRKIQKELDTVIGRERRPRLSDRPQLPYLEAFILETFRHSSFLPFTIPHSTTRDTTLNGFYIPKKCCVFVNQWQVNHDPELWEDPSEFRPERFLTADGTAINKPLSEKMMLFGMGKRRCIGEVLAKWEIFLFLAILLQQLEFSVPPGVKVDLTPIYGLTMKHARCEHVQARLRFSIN
Sequence of Lysosomal acid glucosylceramidase (Homo sapiens) (P04062 whole entry, looked up): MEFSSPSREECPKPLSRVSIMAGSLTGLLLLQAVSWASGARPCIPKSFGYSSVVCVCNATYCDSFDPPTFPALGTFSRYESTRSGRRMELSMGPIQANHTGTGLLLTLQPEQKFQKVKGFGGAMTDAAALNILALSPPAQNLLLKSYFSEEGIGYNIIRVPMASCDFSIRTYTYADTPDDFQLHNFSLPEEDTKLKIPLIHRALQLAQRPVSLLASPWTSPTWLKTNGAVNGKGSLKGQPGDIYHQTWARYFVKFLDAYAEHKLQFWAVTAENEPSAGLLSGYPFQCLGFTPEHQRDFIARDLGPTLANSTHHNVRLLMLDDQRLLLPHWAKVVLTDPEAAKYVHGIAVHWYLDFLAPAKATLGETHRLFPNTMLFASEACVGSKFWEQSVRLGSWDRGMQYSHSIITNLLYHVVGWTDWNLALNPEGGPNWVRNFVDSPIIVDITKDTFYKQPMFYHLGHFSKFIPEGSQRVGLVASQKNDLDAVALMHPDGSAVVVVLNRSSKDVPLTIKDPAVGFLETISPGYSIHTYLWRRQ
Sequence of Cytochrome P450 2C19 (Homo sapiens) (P33261 whole entry, looked up): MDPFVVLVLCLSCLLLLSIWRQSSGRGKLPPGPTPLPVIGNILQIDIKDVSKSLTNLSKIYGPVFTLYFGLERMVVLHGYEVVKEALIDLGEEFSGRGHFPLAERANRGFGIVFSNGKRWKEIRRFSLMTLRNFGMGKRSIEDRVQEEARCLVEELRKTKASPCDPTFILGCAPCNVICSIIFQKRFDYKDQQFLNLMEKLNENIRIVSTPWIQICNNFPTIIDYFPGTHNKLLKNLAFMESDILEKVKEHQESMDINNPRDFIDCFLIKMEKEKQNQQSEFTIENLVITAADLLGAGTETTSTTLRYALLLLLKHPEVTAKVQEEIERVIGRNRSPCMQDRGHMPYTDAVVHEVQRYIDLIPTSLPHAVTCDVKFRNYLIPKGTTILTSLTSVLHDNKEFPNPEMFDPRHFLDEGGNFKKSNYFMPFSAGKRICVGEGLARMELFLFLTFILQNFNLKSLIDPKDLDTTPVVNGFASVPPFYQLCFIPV

COc1cccc(Nc2ncc3nc(C)c(=O)n(-c4ccccc4)c3n2)c1
active: Potency [2] 5.01 µM | Potency [11] 12.6 µM | Potency [12] 1.58 µM
-3.12%: max response [10, 20]
-13.9%: max response [10, 21]
inactive: Potency [1] > 11.4 µM | activity change, negative = inhibition [3] 11.1% | activity, negative = inhibition [4] -20.1% | Potency [5] > 9.22 µM | Potency [6] > 46 µM | Potency [7] | Potency [8] | Potency [9] | activity change, negative = inhibition ([10]; at 57.5 µM (top of the series)) -6.79% | Potency [13]

N#CCCn1c(=O)c(-c2ccc(F)cc2)nc2cnc(OCc3ccccc3)nc21
-3.12%: max response [10, 21]
active: Potency [2] 1.58 µM
0.762%: max response [10, 20]
inactive: Potency [1] > 11.4 µM | activity change, negative = inhibition [3] -4.49% | activity, negative = inhibition [4] -20.1% | Potency [5] > 9.22 µM | Potency [6] > 46 µM | Potency [7] | Potency [8] | Potency [9] | activity change, negative = inhibition ([10]; at 57.5 µM (top of the series)) -1.54% | Potency [11] | Potency [12] | Potency [13]

COc1ccc2ccc(=O)oc2c1
5.5%: max response [10, 21]
-2.86%: max response [10, 20]
inactive: Potency [14] | Potency [15] | outcome [16] | activity change, negative = inhibition ([10]; at 57.5 µM (top of the series)) 7.71% | Potency [13]

O=c1ccc2ccc(O)cc2o1
19.2%: max response [10, 21]
inactive: Potency [14] | Potency [15] | outcome [16] | activity change, negative = inhibition ([10]; at 57.5 µM (top of the series)) 5.83% | Potency [13]
11.1%: max response [10, 20]

CC12CC[C@@H]3c4ccc(OS(=O)(=O)O)cc4CC[C@H]3C1CCC2=O (stereo partly specified)
-14.5%: max response [10, 20]
inactive: activity change, negative = inhibition [17] 19.9% [at 17.2 µM] | activity change, negative = inhibition [3] -17.6% [at 17.2 µM] | activity, negative = inhibition [4] -9.95% [at 17.2 µM] | Potency [5] > 20.6 µM | Potency [6] > 20.6 µM | Potency [7] | Potency [8] | activity change, negative = inhibition ([10]; at 25.7 µM (top of the series)) -2.17% | Potency [13]
-17.7%: max response [10, 21]

FC(F)(F)c1ccccc1-c1ccc2ncnc(N3CCOCC3)c2c1
active: Potency [2] 0.251 µM | Potency [18] 0.631 µM
23.6%: max response [10, 21]
20.5%: max response [10, 20]
inactive: Potency [1] > 11.4 µM | activity, negative = inhibition [4] 4.75% | Potency [5] > 46 µM | Potency [6] > 46 µM | Potency [7] | Potency [9] | activity change, negative = inhibition ([10]; at 57.5 µM (top of the series)) 5.7% | Potency [12] | Potency [13]

CC(C)N1CCN(c2ccc(OC[C@@H]3CO[C@@](Cn4cncn4)(c4ccc(Cl)cc4Cl)O3)cc2)CC1
-0.321%: max response [10, 20]
-3.7%: max response [10, 21]
active: Potency [14] 1.58 µM
inactive: activity change, negative = inhibition [17] 0.955% [at 17.2 µM] | Potency [2] | activity, negative = inhibition [4] 1.27% [at 17.2 µM] | Potency [7] | Potency [8] | Potency [9] | activity change, negative = inhibition ([10]; at 25.7 µM (top of the series)) -0.441% | Potency [13]

FC(F)(F)c1ccccc1-c1ccc2ncnc(NCCN3CCOCC3)c2c1
active: Potency [1] 8.84 µM
inactive: activity change, negative = inhibition [3] 10.2% | activity, negative = inhibition [4] -13.9% | Potency [5] > 46 µM | Potency [6] > 46 µM | Potency [7] | activation [19] -0.346% | activity change, negative = inhibition ([10]; at 57.5 µM (top of the series)) -5.53% | Potency [12] | Potency [13]
-2.12%: max response [10, 21]
3.86%: max response [10, 20]
